Measurements as given in PubChem BioAssay AID1159580 (chemical genetic matrix, 2015).
The whole screen tested about 5,500 compounds, of which about 2,000 (36%) were called active. Roughly 18% stayed inconclusive and do not appear here. No stated cut-off is given here; in the data, active means normalized growth mostly below about 0.91 (no sharp cut-off); inconclusive means no clear call, values can overlap the other calls; inactive means mostly above about 0.92. The list shows a part of the results.

Assay: chemical genetic growth profiling, strain panel (AID 1159580);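 further: tested at 20 µM; growth read once vehicle control cultures reached saturation at 30 °C; 1 = growth at the plate median or of vehicle wells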
Conditions: S. cerevisiae deletion strains, growth OD
[1] = locus YAL040C, strain CLN3, stronger effect = lower value
[2] = locus YDR363W, strain ESC2, stronger effect = lower value
[3] = locus YER002W, strain NOP16, stronger effect = lower value
[4] = locus YNL128W, strain TEP1, stronger effect = lower value
[5] = locus YNL153C, strain GIM3, stronger effect = lower value
[6] = locus YNL175C, strain NOP13, stronger effect = lower value
[7] = locus YNL197C, strain WHI3, stronger effect = lower value
[8] = locus YNL224C, strain SQS1, stronger effect = lower value
[9] = locus YNL322C, strain KRE1, stronger effect = lower value
[10] = locus YOR083W, strain WHI5 (second series), stronger effect = lower value

Measured: normalized growth

C#CCN[C@H](C)Cc1ccccc1
inactive: [1] 1 | locus YCL061C, strain MRC1 (second series), stronger effect = lower value 0.992 | locus YDR150W, strain NUM1, stronger effect = lower value 0.997 | [2] 1.01 | [3] 0.996 | locus YGR078C, strain PAC10, stronger effect = lower value 0.987 | locus YJR075W, strain HOC1, stronger effect = lower value 0.994 | [4] 0.998 | [5] 1 | [6] 0.997 | [7] 0.982 | [8] 0.995 | [9] 0.998 | [10] 1.03 | locus YPL241C, strain CIN2, stronger effect = lower value 0.999

CC(=O)N[C@@H](Cc1c[nH]c2ccccc12)C(=O)OCc1cc(C(F)(F)F)cc(C(F)(F)F)c1
inactive: locus YAL013W, strain DEP1, stronger effect = lower value 0.999 | [1] 1.02 | [2] 1.01 | [3] 1 | locus YMR263W, strain SAP30, stronger effect = lower value 0.994 | [4] 1.03 | [5] 0.969 | [6] 0.985 | [7] 0.994 | [8] 0.994 | [9] 1.01 | [10] 1.03
